Experimental data as given in ChEMBL document CHEMBL3433997, “St. Jude Leishmania screening dataset” (2016).

How the values were obtained:
Format in all cases: functional
[1] = biological target: Solute carrier family 2, facilitated glucose transporter member 1 (Homo sapiens) (UniProt P11166); assay: ST_JUDE_LEISH: Cytotoxicity at 2uM final concentration against transgenic Leishmania Mexicana promastigotes LmGLUT1 that are glucose transport deficient and complemented with the human glucose transporter GLUT1. Activity is measured by DNA content using SYBR green in vitro
Sequence of Solute carrier family 2, facilitated glucose transporter member 1 (Homo sapiens) (P11166 whole entry): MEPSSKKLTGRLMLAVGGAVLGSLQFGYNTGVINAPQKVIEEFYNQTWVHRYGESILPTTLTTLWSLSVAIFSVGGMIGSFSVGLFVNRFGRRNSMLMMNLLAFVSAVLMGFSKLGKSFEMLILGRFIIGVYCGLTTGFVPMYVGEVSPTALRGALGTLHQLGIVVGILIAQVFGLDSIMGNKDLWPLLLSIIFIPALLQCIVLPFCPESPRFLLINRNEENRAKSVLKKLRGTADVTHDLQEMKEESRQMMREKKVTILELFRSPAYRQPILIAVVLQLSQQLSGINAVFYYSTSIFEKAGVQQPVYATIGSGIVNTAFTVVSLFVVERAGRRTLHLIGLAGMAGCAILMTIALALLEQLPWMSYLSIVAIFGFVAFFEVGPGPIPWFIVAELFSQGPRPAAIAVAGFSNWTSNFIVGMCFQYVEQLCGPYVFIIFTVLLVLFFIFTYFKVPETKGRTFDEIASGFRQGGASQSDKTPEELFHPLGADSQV

[2] = biological target: Hexose transporter 1 (Plasmodium falciparum) (UniProt O97467); assay: ST_JUDE_LEISH: Cytotoxicity at 2uM final concentration against transgenic Leishmania Mexicana promastigotes LmPfHT that are glucose transport deficient and complemented with the Plasmodium falciparum hexose transporter. Activity is measured by DNA content using SYBR green in vitro
[3] = biological target: Glucose transporter (Leishmania mexicana) (UniProt O61059); assay: ST_JUDE_LEISH: Cytotoxicity at 2uM final concentration against transgenic Leishmania Mexicana promastigotes LmGT2 that are glucose transport deficient and complemented with the L. Mexicana glucose transporter 2. Activity is measured by DNA content using SYBR green in vitro

`O=C(CSc1cccc[n+]1[O-])c1ccc(Cc2ncc(C(F)(F)F)cc2Cl)s1` gave an inhibition [1] of 9.45%, an inhibition [2] of 9.48% and an inhibition [3] of 10.7%.

`COc1cc2nc(N3CCN(c4cc(C)ccc4C)CC3)nc(N)c2cc1OC` gave an inhibition [1] of 1.13%, an inhibition [2] of 0.08% and an inhibition [3] of 0.51%.

`CC(C)Nc1cc(C(=O)N[C@@H](Cc2ccccc2)[C@H](O)CNC2CCCCC2)cc(N2CCCCS2(=O)=O)c1` showed an inhibition [1] of 0.23%, an inhibition [2] of 3.37% and an inhibition [3] of 7.2%.

`O=C(NCc1cccc2ccccc12)C(c1cc2ccccc2o1)N1CCN(C(c2ccccc2)c2ccccc2)CC1` (stereo unspecified) showed an inhibition [1] of 3.87%, an inhibition [2] of 1.42% and an inhibition [3] of -2.97%.

`c1ccc(Oc2ccc(Nc3ccnc(Nc4ccc5cn[nH]c5c4)n3)cc2)cc1` gave an inhibition [1] of 3.91%, an inhibition [2] of 3.81% and an inhibition [3] of 1.54%.

`CCN(CC)CCN(Cc1ccc(-c2ccc(C(F)(F)F)cc2)cc1)C(=O)Cn1c(CCc2cc(F)c(F)c(F)c2)nc(=O)c2ccccc21` was tested, and the inhibition [1] was 9.62%, the inhibition [2] was 9.17% and the inhibition [3] was 8.54%.

`CCN1CCC(NCc2ccc(-c3ccc(Cl)s3)cc2)CC1` was tested, and the inhibition [1] was -1.87%, the inhibition [2] was -1.38% and the inhibition [3] was -1.7%.

In the case of `CC(C)N1CCN(C(CN2CCN(CCCOc3cccc4ccccc34)CC2)c2ccc(F)cc2)CC1` (stereo unspecified), the inhibition [1] was -1.68%, the inhibition [2] was 0.92% and the inhibition [3] was 4.19%.

Molecule `Cc1cc(-c2ccc(CN3Cc4ccccc4C3)cc2)ccc1S(=O)(=O)NCCN1CCCC1` has an inhibition [1] of 40.3%, an inhibition [2] of 17.2% and an inhibition [3] of 11%.

Work on `CC(C)CCn1c(Sc2ccc(C#N)c([N+](=O)[O-])c2)nnc1-c1cccc(Cl)c1` yielded an inhibition [1] of 9.63%, an inhibition [2] of 9.97% and an inhibition [3] of 8.26%.

Work on `COc1ccc2nccc([C@@H](O)CN3CCC(NCc4ccc5cccc(O)c5n4)CC3)c2c1` yielded an inhibition [1] of 7.73%, an inhibition [2] of 7.94% and an inhibition [3] of 3.46%.

For `O=C(Nc1ccc(F)c(F)c1)c1ccc(CN2CCCN(Cc3cccc(O)c3)CC2)cc1`, the inhibition [1] was 3.12%, the inhibition [2] was 2.77% and the inhibition [3] was 3.84%.
